According to PubChem BioAssay AID651640 (Broad Institute, 2012):
Where “and” joins values, the source holds several entries; their conditions need not be identical. Equal entries are not always repeated. The whole screen tested about 350,000 compounds, of which about 6,000 (1.7%) were called active. Inconclusive results (about 5%) are left out. Many of the other results were omitted from the sample, so actives are more common in it than they were. Unmarked numbers belong to inactive results. No stated cut-off is given here; in the data, active means CPE inhibition above about 20% (passing the limit was not always enough); inconclusive means no clear call, values can overlap the other calls; tested in BHK-21 cells.

Assay: inhibitors of DENV2 cytopathic effect, primary screen, cell-based, plate reader, single concentration (AID 651640);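 further: 0% = median of neutral control wells and 100% = median of positive control wells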
Settings: DENV2-infected cells, cytopathic effect rescue, at 9.99 µM, active compounds read high

SMILES	CPE inhibition
CN(C)C(=O)c1ccc(-c2ccc([C@@H]3[C@@H](CO)N4CCCCN(Cc5cncnc5)C[C@@H]34)cc2)cc1	5.96%
COc1ccc([Si](C)(C)[C@@H]2[C@@H](CCO)O[C@]3(C(=O)N(Cc4cccc(N5CCCCC5=O)c4)c4ccccc43)[C@H]2C)cc1	3.86%
C[C@@H]1CCCCO[C@H](CN(C)S(=O)(=O)c2ccc(Cl)cc2)[C@H](C)CN([C@@H](C)CO)C(=O)c2cc(NS(=O)(=O)c3cccs3)ccc2O1	63.8% (active)
COc1ccccc1C#Cc1ccc([C@@H]2[C@@H](CO)N(C(=O)C3CC3)[C@H]2C#N)cc1	1.77%
COc1cccc(S(=O)(=O)Nc2ccc3c(c2)C(=O)N(C)C[C@@H](OC)[C@@H](C)CN[C@@H](C)CO3)c1	2.43%
C[C@@H]1CCCCO[C@@H](CN(C)Cc2ccc(C(=O)O)cc2)[C@@H](C)CN([C@@H](C)CO)C(=O)c2cc(NC(=O)Nc3ccc(C(F)(F)F)cc3)ccc2O1	21.1% (active)
C[C@H]1CN([C@@H](C)CO)C(=O)c2cc(C#CCN(C)C)cnc2O[C@H]1CN(C)C(=O)Cc1ccccc1	-2.97%
Cc1cccc(C)c1OCCN1CCOCC1	5.93%
CC(C)(O)C#Cc1ccc([C@H]2[C@@H](CO)N3CCCCN(C(=O)c4ccncc4)C[C@H]23)cc1	0.094%
O=C(C1CCOCC1)N1CC(=O)N2[C@H](CO)[C@H](c3ccc(C#CC4CCCCC4)cc3)[C@H]2C1	-10.5%
C[C@@H]1CN([C@H](C)CO)C(=O)Cc2cc(NC(=O)Nc3ccccc3)ccc2O[C@@H]1CN(C)Cc1ccc(C(F)(F)F)cc1	-6.47%
CCCNC(=O)N1CC2(C1)CN(Cc1cccc(F)c1)[C@@H](CO)c1[nH]c3cc(OC)ccc3c12	136% (active)
CCCc1cn(CC[C@@H]2CC[C@@H](NS(=O)(=O)c3ccccc3Cl)[C@@H](CO)O2)nn1	-1.78%
COc1ccccc1-c1ccc2n(c1=O)C[C@H]1[C@H](CO)[C@@H](C(=O)N[C@@H](C)c3ccccc3)[C@@H]2N1C	-8.56%
CO[C@H]1CN(C)C(=O)c2ccc(NC(C)=O)cc2OC[C@@H](C)N(C(=O)c2ccccn2)C[C@@H]1C	-11.8%
COCC(=O)N1[C@H](CO)[C@H](c2ccccc2-c2ccc(C)cc2)[C@@H]1C#N	-2.92%
Cc1ccc(CN2CC(N3CCC(Cc4ccccc4)CC3)CS2(=O)=O)cc1 (centres undefined)	-8.76%
Cc1cccn2c(CN(C)C3CCCc4ccccc43)c(C(=O)N3CCOCC3)nc12 (centres undefined)	-1.26%
CN(C)C(=O)C[C@@H]1C=C[C@H](NC(=O)Nc2cccc(F)c2)[C@H](CO)O1	-10%
COc1ccc2c3c([nH]c2c1)[C@@H](CO)N(C(=O)c1cccc(F)c1)CC31CN(C(C)=O)C1	-11.3%
C[C@@H](O)C#Cc1ccc([C@H]2[C@H](CO)N3CCCCN(C(=O)c4ccc(F)cc4)C[C@@H]23)cc1	22.8% (active)
CCCCN1C(=O)C(=O)N(CC(=O)Nc2cccc(C(C)=O)c2)C1=O	-4.58%
CC(C)[C@@H](C)/C=C/[C@@H](C)[C@H]1CC[C@@H]2[C@]1(C)CCC1[C@]23C=C[C@]2(C[C@@H](O)CC[C@]12C)N(c1ccc([N+](=O)[O-])cn1)O3 (some centres undefined)	-2.89%
C[C@H]1CCCCO[C@@H](CN(C)Cc2ccc(C(F)(F)F)cc2)[C@@H](C)CN([C@@H](C)CO)C(=O)c2cc(NC(=O)Nc3ccccc3)ccc2O1	-2.84%
Cc1noc(C)c1NC(=O)Nc1ccc2c(c1)C(=O)N([C@H](C)CO)C[C@@H](C)[C@H](CN(C)S(=O)(=O)c1ccc(Cl)cc1)OCCCC[C@H](C)O2	-4.55%

SMILES	CPE inhibition
O=C(C[C@H]1CC[C@@H]2[C@H](COC[C@H](O)CN2S(=O)(=O)c2ccc(Cl)cc2)O1)N[C@@H]1CCN(Cc2ccccc2)C1	-1.97%
Cc1ccc(S(=O)(=O)N2C[C@]3(O)C[C@@H]4C(=O)N(c5ccccc5)C(=O)[C@@H]4C[C@]3(OC(=O)NC3CC3)C2)cc1	0.334%
O=C1O[C@@H](c2ccccc2)[C@@H](c2ccccc2)N2[C@@H](c3ccccc3OCCO)[C@]3(C(=O)Nc4ccc(C#CC5(O)CCCCCC5)cc43)[C@@H](C(=O)N3CCCCCCC3)[C@H]12	-1.79%
COCC#Cc1cnc2c(c1)C(=O)N([C@H](C)CO)C[C@H](C)[C@H](CN(C)C(=O)C1CCOCC1)O2	8%
CO[C@H]1CN(C)C(=O)c2ccc(NC(=O)c3nc4ccccc4s3)cc2OC[C@@H](C)N(Cc2cncnc2)C[C@H]1C	-2.74%
C[C@@H]1CN([C@@H](C)CO)C(=O)Cc2cc(NS(C)(=O)=O)ccc2O[C@H]1CN(C)C(=O)Nc1ccccc1	16.2%
COc1ccc(-c2csc3ncnc(N4CCN(S(=O)(=O)c5cccc(F)c5)CC4)c23)cc1	5.97%
CCN1C(=S)N[C@@H](CCc2ccccc2)[C@H](C(=O)OC)[C@H]1C	65.7% (active)
N#C[C@H]1[C@@H](c2ccccc2-c2ccccc2F)[C@@H](CO)N1C(=O)C1CCC1	-1.39%
O=C(NNC(=O)c1ccccc1O)c1ccccc1O	48.5% (active)
COCCNC(=O)CSc1nc(N)c(NC(=O)c2ccco2)c(=O)[nH]1	96.9% (active)
CC(=O)NC(Cc1c[nH]c2ccccc12)C(=O)NCCc1ccccc1 (centres undefined)	-3%
Cc1noc(C)c1NC(=O)Nc1ccc2c(c1)CC(=O)N([C@H](C)CO)C[C@@H](C)[C@H](CN(C)S(=O)(=O)c1cccs1)O2	5.9%
O=C(c1cccnc1)N(c1cc2sc(=O)oc2c2ccccc12)S(=O)(=O)c1ccccc1	-6.54%
S=C(Nc1ccc(Cl)cc1Cl)N1CCCC1	-8.93%
C[C@@H]1CCCCO[C@H](CN(C)Cc2ccc3c(c2)OCO3)[C@H](C)CN([C@@H](C)CO)C(=O)c2cc(NS(=O)(=O)c3cccs3)ccc2O1	-2.06% and 0.641%
C/C=C/c1ccc([C@H]2[C@@H](CO)N[C@@H]2CN(CC)C(=O)CN2CCOCC2)cc1	-9.22%
COc1cc([C@H](Cc2ccccc2)NC(C)=O)oc(=O)c1	23.5% (active)
O=C(Nc1ncccc1O)c1ccc(S(=O)(=O)N2CCCCCC2)cc1	71.9% (active)
CN1C(=O)c2cc(NS(=O)(=O)c3ccccc3F)ccc2OC[C@@H]2O[C@@H](CC(=O)NC3Cc4ccccc4C3)CC[C@@H]21	11.5%
CO[C@H]1CN(C)C(=O)c2ccc(NC(=O)Nc3ccc(Cl)cc3)cc2OC[C@H](C)N(C(=O)Nc2c(C)noc2C)C[C@@H]1C	1.51%
Cc1cccc(-c2ccc([C@@H]3[C@@H](CO)N4CCCCN(S(=O)(=O)c5cccs5)C[C@H]34)cc2)c1	32.7% (active)
COc1cc(F)c(C2=CC(=O)CC(C)(C)C2)cc1F	26.9% (active)
C[C@H](CO)N1C[C@H](C)[C@@H](CN(C)C(=O)CCC(F)(F)F)OCCCC[C@H](C)Oc2ccc(NC(=O)C3CCCCC3)cc2C1=O	-0.808%
